Laboratory results published in PubChem BioAssay AID686978 (National Center for Advancing Translational Sciences (NCATS), 2013).
Hit rate of the full screen: of about 420,000 compounds, about 64,000 (15%) were called active. Not shown: some 27% with an inconclusive outcome. Calls follow the shape of the dose curve; as a rule, active = well fitted inhibition curve with a large enough effect; inconclusive = small, poorly fitted or top-dose-only effect; inactive = flat fitted curve, though single readings scatter. These entries were drawn from the full list. A call without a number means that no potency is given here.
Potency is read from the fitted curve at half-maximal effect.

Assay: qHTS for Inhibitors of human tyrosyl-DNA phosphodiesterase 1 (TDP1): qHTS in cells in absence of CPT; also: nearly all actives have a fitted effect of over 55% in size
Details: DT40 Tdp1-/- hTDP1 cells, no CPT, ATP luminescence, 48 h; activity change, negative = growth inhibition: at 46.2 µM (top of the series)
Outline: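 No-CPT arm: Tdp1-/-;hTDP1 DT40 cells (400/well) plus compounds, incubated ≥48 hr at 37 °C. Readout CellTiter-Glo luminescence.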
For `COCCNC(=O)c1ccc(N2CCC3(CC2)OCCO3)c([N+](=O)[O-])c1`, the Potency was “inactive”.
In the case of `Cc1cc(C)n(-c2nnc(N3CCN(c4ccccc4)CC3)nn2)n1`, the Potency is reported as “inactive”.
For `Cc1ccc(S(=O)(=O)N2CC(=O)Nc3ccccc32)cc1C`, the Potency was “inactive”.
For `CNc1cnc(-c2cc(OC)c(OC)c(OC)c2)cn1`, the Potency was “inactive”.
With `COc1cc(NC(=O)C2=CC(c3ccc(C)cc3)=NS(=O)(=O)N2C)cc(OC)c1OC` the Potency was “inactive”.
With `C[C@H]1COC(=O)[C@H](CC(=O)OC(C)(C)C)C/C=C\C[C@@H](CC(=O)N[C@H](CO)Cc2ccccc2)C(=O)N1` the Potency was 14.6 µM (active).
With `O=C(c1c(F)cccc1F)N1CCN(c2ncc(Br)cn2)CC1` the Potency was “inactive”.
For `COc1ccc(C(CC(=O)O)NC(=O)Cc2ccccc2)cc1` (centres undefined), the Potency was “inactive”.
For `Cc1cc(N/C=C\C(=O)c2ccc(Cl)c(Cl)c2)no1`, the Potency was “inactive”.
In the case of `COc1ccccc1N1CCN(CC(=O)NC(=O)NCc2ccco2)CC1`, the Potency is reported as “inactive”.
In the case of `C=CCOC(=O)C1=C[C@H](c2ccc(Br)cc2)C[C@H](OCCCCO)O1`, the Potency is reported as “inactive”.
In the case of `COc1ccc2oc(C)c(NC(C)=O)c2c1`, the Potency is reported as “inactive”.
With `CCOc1cccc(CC(=O)N2CCc3c([nH]c4ccccc34)C2c2ccc(F)cc2)c1OCC` (centres undefined) the Potency was 25.9 µM (active).
For `CN(C)c1ccc(CN2CCOc3ccc(CN4CCC(O)(c5cccnc5)CC4)cc3C2)cc1`, the Potency was 16.4 µM (active).
With `Cc1cccc(NS(=O)(=O)c2ccc(C)c(C(=O)NCc3cccnc3)c2)c1` the Potency was “inactive”.
With `COc1ccc2nc(Nc3nc(-c4cc5ccccc5oc4=O)cs3)sc2c1` the Potency was 11.6 µM (active).
For `Cc1ccc(NC(=S)N/N=C2/CCCc3c(C)cc(C)cc32)cc1`, the Potency was “inactive”.
With `CCCNC(=O)c1ccc(Cl)c(Cl)c1` the Potency was “inactive”.
For `CCOC(=O)CNc1nc(Cl)nc(Nc2ccccc2)n1`, the Potency was “inactive”.
In the case of `COc1ccccc1NC(=O)C1=C(C)NC2=C(C(=O)CCC2)C1c1ccc(C)o1` (centres undefined), the Potency is reported as “inactive”.
For `COc1ccccc1CNS(=O)(=O)c1c(C)[nH]c(C)c1C(=O)N1CCCCC1`, the Potency was “inactive”.
With `Cc1cc(Br)ccc1NC(=O)CCCOc1cc(=O)n(C)c2ccccc12` the Potency was 25.9 µM (active).
For `Cn1c(SCC(=O)N2CCCCC2)nc2c(c1=O)SCC2`, the Potency was “inactive”.
In the case of `N#Cc1ccc(C2=CC(=O)C[C@H](c3ccc(Cl)cc3)C2)cc1`, the Potency is reported as 14.6 µM (active).
